Bioassay records deposited in PubChem by National Center for Advancing Translational Sciences (NCATS).
An excerpt weighted towards active compounds, which were near 5.7% of everything screened.
JMJD2E inh – inhibitors of human JMJD2E histone demethylase. B2RXH2. JMJD2E catalytic domain, FDH-coupled NADH fluorescence (FDH is formaldehyde dehydrogenase). Potency, µM (highest dose often 57.1 µM), usual class: inhibitors. 230,000 compounds, 1.6% hits; active means well fitted inhibition curve with a large enough effect, not every such curve was filed as active; inconclusive means small, poorly fitted or top-dose-only effect, or another doubt; inactive means no such curve, though single readings can be large or run the other way; further: nearly all actives have a fitted effect of over 50% in size
Target sequence (B2RXH2 1-337 limits assumed): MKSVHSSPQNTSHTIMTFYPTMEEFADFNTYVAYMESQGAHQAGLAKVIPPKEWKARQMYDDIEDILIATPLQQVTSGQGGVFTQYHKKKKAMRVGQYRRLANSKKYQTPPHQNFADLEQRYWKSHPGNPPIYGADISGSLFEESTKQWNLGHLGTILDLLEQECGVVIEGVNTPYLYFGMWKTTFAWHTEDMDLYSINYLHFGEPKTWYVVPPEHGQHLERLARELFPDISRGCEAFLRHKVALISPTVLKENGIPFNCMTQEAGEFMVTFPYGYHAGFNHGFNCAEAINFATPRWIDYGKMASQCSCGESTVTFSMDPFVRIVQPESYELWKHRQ
JMJD2A Tudor – JMJD2A Tudor domain (human) inhibition; AlphaScreen JMJD2A-Tudor / H3K4me3 peptide binding; AID 504339; O75164; Potency, µM (top dose mostly 114 µM), most hits filed as inhibitors; 390,000 compounds, 4.4% hits; further: nearly all actives have a fitted effect of over 50% in size
HP1b binding inh – inhibitors of HP1-beta chromodomain binding to methylated histone tails; 390,000 compounds, 0.56% hits; P83916; AlphaScreen HP1-beta / biotin-H3K9me3 peptide binding; Potency, µM (highest dose often 114 µM), most hits filed as inhibitors; further: nearly all actives have a fitted effect of over 70% in size
Target sequence (P83916 whole entry, looked up): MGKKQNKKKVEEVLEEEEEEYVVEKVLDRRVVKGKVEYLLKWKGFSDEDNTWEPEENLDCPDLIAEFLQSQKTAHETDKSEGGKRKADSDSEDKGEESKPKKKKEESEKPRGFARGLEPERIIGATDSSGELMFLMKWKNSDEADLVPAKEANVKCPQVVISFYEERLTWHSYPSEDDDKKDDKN
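Compound inhibition of the preformed complex between 50 nM HP1-beta and 50 nM biotinylated H3K9me3 peptide was read by AlphaScreen. Buffer was PBS pH 7.4 with 0.01% Tween-20. Incubations ran 30 min at room temperature, with 10 ug/mL donor/acceptor beads.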
BAZ2B block – inhibitors of human BAZ2B bromodomain; Q9UIF8; 360,000 compounds, 4.4% hits; AlphaScreen BAZ2B-H3K14Ac peptide displacement; Potency, µM (doses to about 114 µM), actives largely listed as inhibitors; AID 504333; further: nearly all actives have a fitted effect of over 60% in size
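AlphaScreen luminescence quantifies BAZ2B engagement of H3K14Ac peptide; the protein and biotinylated peptide are both at 50 nM final, buffer PBS pH 7.4 with 0.01% Tween-20, all steps at room temperature.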
PI5P4K alpha inh – inhibitors of human PI5P4K alpha. 330,000 compounds, 1.2% hits. PI5P4Kalpha enzyme, ADP-Glo luminescence, 60 min; active compounds read low. max response, %; active means max response of -50% or lower; inconclusive means between -30% and -50%; inactive means -30% or higher; further: value at the top dose of about 77 µM
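qHTS, 1536-well: enzyme/substrate mix, compound by pin tool, 5 microM ATP final; RT 60 min; ADP-Glo reagents 1 (45 min) then 2 (30 min); luminescence.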
L3MBTL1 inh – inhibitors of human L3MBTL1. Q9Y468. AlphaScreen L3MBTL1–H3K9me1 peptide binding. Potency, µM (series often up to 57.1 µM), hits mostly inhibitors. 230,000 compounds, 0.66% hits. AID 485360; further: nearly all actives have a fitted effect of over 60% in size
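AlphaScreen proximity signal between nickel-chelate acceptor and streptavidin donor beads (final 10 ug/mL) reports binding of 50 nM L3MBTL1 to 75 nM biotin-H3 K9me1 peptide; complex incubated with compounds 30 min at room temperature; cefsulodin titration as control.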
Numbers stand for hits; i = inactive; ? = inconclusive; nt = no result shown; [ ] = dose if it differs, or a comment. Unless noted, the call rests on the fitted dose curve; in most records, active means well fitted inhibition curve with a large enough effect; inconclusive means small, poorly fitted or top-dose-only effect; inactive means no such curve, though single readings can be large or run the other way.

SMILES | JMJD2E inh | JMJD2A Tudor | HP1b binding inh | BAZ2B block | PI5P4K alpha inh | L3MBTL1 inh
O=C(/C(=N/N=C/c1ccc(O)c(O)c1O)c1ccccc1)c1ccccc1 | i | 35.5µM | ? | 31.6µM | -65.4 | 20µM
c1ccc(-n2nc3c(ccc4cnnc43)[nH]2)cc1 | ? | i[11.4 µM] | i | 50µM | i | i
O=C(N/N=C/C=C\c1ccccc1[N+](=O)[O-])c1ccco1 | i | i | i | i | i | i
Cc1ccc(CNC(=O)Cn2cc(C(=O)c3ccc(Cl)cc3)c(=O)c3ccc(C)nc32)cc1 | nt | i | i | i | nt | nt
Nc1ccc(C=Cc2ccc(N)cc2)cc1 | nt | nt | nt | nt | i | nt
Cc1ccc(-c2cc(C(=O)Nc3ccc(S(=O)(=O)Nc4nccs4)cc3)c3ccccc3n2)c(C)c1 | i | ? | ? | ? | ? | i
O=C(NCCN1CCCC1)c1ccc(Cn2c(=S)[nH]c3cc4c(cc3c2=O)OCO4)cc1 | i | 40µM | i | i | nt | i
N#Cc1c(C#N)c(SSc2c(C#N)c(C#N)c(N)n2-c2ccccc2)n(-c2ccccc2)c1N | nt | 0.79µM | ? | nt | -81 | nt
CCn1c2c(c(C)cc1=O)C(=O)CC(C)(C)C2 | i | i | i | i | i | i
COc1ccc(/C=N/N2CCN(c3ccccc3OC)CC2)cc1Br | nt | ? | i | 40µM | i | i[2.29 µM]
O=C(N/N=C/c1cn(Cc2ccccc2)c2ccccc12)c1cc(O)cc(O)c1 | nt | ? | i | 50.1µM | ? | nt
CCCCNc1c(-c2cccc(-c3cc(C(C)=O)cs3)c2)nc2ccc(C)cn12 | nt | 25µM | i | 35µM | i | ?
O=C(O)C1C=CC(C(=O)O)c2ccccc21 (configuration not stated) | nt | nt | nt | nt | i | nt
Nc1nnnn1/N=C/c1ccccc1C(F)(F)F | ? | i[11.4 µM] | i | i | -55.9 | i
COc1ccc2c(C)c(CCC(=O)NCCc3ccc(OC)c(OC)c3)c(=O)oc2c1 | nt | i | i | i | nt | nt
COc1ccc(CCNC(=O)C(=O)NCC(c2ccco2)S(=O)(=O)c2ccc(F)cc2)cc1 (configuration not stated) | nt | i | i | i | nt | nt
CN(C)C(=S)c1ccc2ccccc2n1 | i | i | i | i | i | i
NC1=NC(=O)/C(=C\c2ccco2)S1 | 22µM | 50µM | 56µM | 79µM | -96 | nt
C=CC#CC1(O)CC(C)[N+](C)(C)CC1C (configuration not stated) | i | 22.4µM | ? | i | i | i
O=C1C(NS(=O)(=O)c2cccs2)=C(N2CCOCC2)C(=O)c2ccccc21 | i | ? | ? | 39.8µM | i | i
O=C1N/C(=C/c2cccn2-c2ccc(F)cc2)C(=O)N1Cc1ccccc1 | i | i | i | i | nt | nt
CCOc1nc(OCC)c2[nH]c(C(=O)O)c(Br)c2n1 | nt | 25µM | i | nt | ? | nt
CCOCCCNC(=O)/C(C#N)=C/c1cc(OC)c(O)c([N+](=O)[O-])c1 | ? | i | i | ? | -64 | i
CC(CC(=O)c1ccccc1)=NCCCN=C(C)CC(=O)c1ccccc1 | nt | nt | nt | nt | i | nt
COC(=O)C1=C[C@@H](C(=O)OC)C2C3=C(C(=O)[C@]2(C)NC(=O)c2ccccc2)[C@H](C)n2c(=O)n(-c4ccccc4)c(=O)n2[C@@H]3C1 (some centres not stated) | nt | i | i | nt | nt | nt
SMILES | JMJD2E inh | JMJD2A Tudor | HP1b binding inh | BAZ2B block | PI5P4K alpha inh | L3MBTL1 inh
O=C(NC(=S)Nc1ccccc1N1CCOCC1)c1ccco1 | i | i | i | i | i | i
Cc1cccc(CNc2ncnc3ccc(-c4ccc5c(ccn5C)c4)cc23)c1 | nt | nt | nt | ? | nt | i
N#Cc1ccc(OC(=O)c2cnccn2)cc1 | nt | ? | i | 79.4µM | i | nt
CSCCC(NC(=O)c1ccccc1Cl)C(=O)N1CCCCCCC1 (configuration not stated) | nt | i | i | i | i | i
CC(C)Cn1c(-c2ccco2)n[nH]c1=S | ? | 4µM | i | ? | nt | nt
Brc1ccc(OCCN2CCOCC2)cc1 | nt | 0.89µM | ? | ? | i | nt
COc1ccc(-c2nc(-c3ccccc3)oc2NC(C)C)cc1 | i | nt | nt | nt | nt | nt
CCCC(=O)OCCNc1cc(Sc2nc3ccccc3[nH]2)c2nonc2c1[N+](=O)[O-] | ? | 79µM | ? | ? | i | i
